Reference: PubChem BioAssay (NCI)
Compounds without any hit were thinned out: in the full panel of roughly 83,000, 20% have a hit.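 Growth was measured after 48 h exposure to one concentration of compound in 96-well plates. Values under 10 count as active.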 Active and inactive are the calls of the source.

Columns and labels:
Experiment in all cases: NCI-60 one-dose screen, 48 h (100 = growth as untreated, 0 = no growth, -100 = all killed)
Settings in all cases: 10 µM unless noted
SK-MEL-2 melanoma = system: SK-MEL-2 melanoma
EKVX NSCLC = system: EKVX NSCLC
SN12C renal = system: SN12C renal
UO-31 renal = system: UO-31 renal
TK-10 renal = system: TK-10 renal
ACHN renal = system: ACHN renal
CAKI-1 renal = system: CAKI-1 renal
A498 renal = system: A498 renal
CCRF-CEM leukemia = system: CCRF-CEM leukemia
MOLT-4 leukemia = system: MOLT-4 leukemia

Measured: growth

COc1ccc(/C=C/C(=O)c2cccc(OCCCCOc3cccc(C(=O)/C=C/c4ccc(OC)c(OC)c4)c3)c2)cc1OC
inactive: SK-MEL-2 melanoma 81.2% | EKVX NSCLC 55% | SN12C renal 79.9% | UO-31 renal 62% | TK-10 renal 114% | ACHN renal 77.8% | CAKI-1 renal 74.2% | A498 renal 79.9% | CCRF-CEM leukemia 62.7% | MOLT-4 leukemia 62.8%

O=C(c1nn(-c2ccccc2)c2c1CC(NCc1ccc(F)cc1)CC2)N1CCCCC1 (stereo not given)
inactive: SK-MEL-2 melanoma 103% | EKVX NSCLC 97.6% | SN12C renal 105% | UO-31 renal 74.2% | TK-10 renal 92.5% | ACHN renal 104% | CAKI-1 renal 85% | A498 renal 120% | CCRF-CEM leukemia 108% | MOLT-4 leukemia 73.5%

CC1=C2[C@@H](CC1)[C@]1(C)O[C@@](C(C)C)(C[C@H]1OC(=O)[C@H](C)O)[C@H]2OC(=O)/C=C/c1ccccc1
active: UO-31 renal 0.932% | ACHN renal 8.57% | A498 renal -66.1%
inactive: SK-MEL-2 melanoma 80.6% | EKVX NSCLC 66.1% | SN12C renal 45.7% | TK-10 renal 90.1% | CAKI-1 renal 60.5% | CCRF-CEM leukemia 85.8% | MOLT-4 leukemia 62.8%

CS(=O)(=O)Nc1cncc(-c2ccc3ncnc(Nc4cncc(Cl)c4)c3c2)c1
inactive: SK-MEL-2 melanoma 67.6% | EKVX NSCLC 96.1% | SN12C renal 84.3% | UO-31 renal 77.7% | TK-10 renal 65.2% | ACHN renal 96% | CAKI-1 renal 94.9% | A498 renal 70.5% | CCRF-CEM leukemia 35.7% | MOLT-4 leukemia 78.4%

O=C(NCCCl)Nc1ncccc1OCc1ccccc1
inactive: SK-MEL-2 melanoma 101% | EKVX NSCLC 98.9% | SN12C renal 97% | UO-31 renal 94.9% | TK-10 renal 88.9% | ACHN renal 110% | CAKI-1 renal 97.9% | A498 renal 90% | CCRF-CEM leukemia 106% | MOLT-4 leukemia 95.3%

c1ccc(Cn2cc3c(c2)-c2oncc2CC3)cc1
active: CCRF-CEM leukemia 6.94%
inactive: SK-MEL-2 melanoma 53.9% | EKVX NSCLC 41.4% | SN12C renal 47.8% | UO-31 renal 41.6% | TK-10 renal 77.1% | ACHN renal 56.7% | CAKI-1 renal 47% | A498 renal 44.6% | MOLT-4 leukemia 53.6%

Cn1cc(-c2nonc2-c2cn(C)c3ccccc23)c2ccccc21
inactive: SK-MEL-2 melanoma 35.6% | EKVX NSCLC 40.4% | SN12C renal 43.6% | UO-31 renal 40.5% | TK-10 renal 62.5% | ACHN renal 44.4% | CAKI-1 renal 31.3% | A498 renal 12.3% | MOLT-4 leukemia 17.5%
active: CCRF-CEM leukemia 9.67%

NC(Cc1ccc(O)c([N+](=O)[O-])c1)C(=O)O (stereo not given)
inactive: SK-MEL-2 melanoma 109% | EKVX NSCLC 111% | SN12C renal 95.7% | UO-31 renal 88.2% | TK-10 renal 94.4% | ACHN renal 99.2% | CAKI-1 renal 93.9% | A498 renal 105% | CCRF-CEM leukemia 88.7% | MOLT-4 leukemia 96%

CC/C(=C(/c1ccc(Cl)cc1)c1ccc(OCCN2CCCCC2)cc1)c1ccc(OC)cc1
inactive: SK-MEL-2 melanoma 90.6% | EKVX NSCLC 58.5% | SN12C renal 74.8% | UO-31 renal 66.2% | TK-10 renal 80.7% | ACHN renal 81.2% | CAKI-1 renal 72.3% | A498 renal 118% | CCRF-CEM leukemia 28.8% | MOLT-4 leukemia 25.8%

CC(C)c1ccc(-n2c(=S)[nH]c3sc4cc(O)ccc4c3c2=O)cc1
inactive: SK-MEL-2 melanoma 121% | EKVX NSCLC 103% | SN12C renal 99.5% | UO-31 renal 77% | TK-10 renal 123% | ACHN renal 99% | CAKI-1 renal 91.7% | A498 renal 61.5% | CCRF-CEM leukemia 103% | MOLT-4 leukemia 98%

COc1cc(/C=C2/C=C(c3ccccc3)N(CCc3ccc(S(N)(=O)=O)cc3)C2=O)cc(OC)c1OC
inactive: SK-MEL-2 melanoma 104% | EKVX NSCLC 105% | SN12C renal 105% | UO-31 renal 87.8% | TK-10 renal 96.2% | ACHN renal 103% | CAKI-1 renal 99.1% | A498 renal 86.6% | CCRF-CEM leukemia 91% | MOLT-4 leukemia 83.1%

CCCCC1=C(P(=O)(O)O)N[C@H](C(=O)O)CS1
inactive: SK-MEL-2 melanoma 103% | EKVX NSCLC 90.5% | SN12C renal 88.2% | UO-31 renal 73.5% | TK-10 renal 94.8% | ACHN renal 97.9% | CAKI-1 renal 94.1% | A498 renal 100% | CCRF-CEM leukemia 96.8% | MOLT-4 leukemia 102%

COc1cc(NS(=O)(=O)c2ccc(-c3cnc(C4CC4)o3)cc2)ccc1F
inactive: SK-MEL-2 melanoma 54.2% | EKVX NSCLC 33% | SN12C renal 41.1% | UO-31 renal 37.1% | TK-10 renal 43.8% | ACHN renal 37.3% | CAKI-1 renal 35.4% | CCRF-CEM leukemia 19.5% | MOLT-4 leukemia 31.9%
active: A498 renal -6.34%

CN(C)S(=O)(=O)c1cccc(C(=O)Nc2nc(-c3ccc(F)c(F)c3)cs2)c1
inactive: SK-MEL-2 melanoma 32.2% | EKVX NSCLC 48.7% | SN12C renal 62.9% | UO-31 renal 38.7% | TK-10 renal 81.2% | ACHN renal 63.4% | CAKI-1 renal 97.1% | A498 renal 46.3% | CCRF-CEM leukemia 39.6% | MOLT-4 leukemia 28.2%

CCN1C(=O)N(CC)C2C1NN=c1s/c(=C\c3ccccc3F)c(=O)n12 (stereo not given)
active: A498 renal 3.4% | CCRF-CEM leukemia 8.85%
inactive: SK-MEL-2 melanoma 37.2% | EKVX NSCLC 53% | SN12C renal 23.9% | UO-31 renal 40.4% | TK-10 renal 70.3% | ACHN renal 27.5% | CAKI-1 renal 17.4% | MOLT-4 leukemia 10.2%

Nc1n[nH]c2cccc(C#Cc3cccc(C(=O)Nc4cc(C(F)(F)F)cc(C(F)(F)F)c4)c3)c12
inactive: SK-MEL-2 melanoma 72.2% | EKVX NSCLC 92% | SN12C renal 61.1% | UO-31 renal 42.5% | TK-10 renal 109% | ACHN renal 76.3% | CAKI-1 renal 96.2% | A498 renal 89.3% | CCRF-CEM leukemia 12.1% | MOLT-4 leukemia 35.4%

O=c1c2ccccc2n2cnc3ccc(Cl)c1c32
inactive: SK-MEL-2 melanoma 96.5% | EKVX NSCLC 62.7% | SN12C renal 76.1% | UO-31 renal 44.8% | TK-10 renal 49.2% | ACHN renal 50.5% | CAKI-1 renal 43.1% | A498 renal 54.1% | CCRF-CEM leukemia 95.7% | MOLT-4 leukemia 89%
